31 compounds from the supplement of paper PMC9477273 can be followed below.

This test concerns DRIVER-selected RNA biosensor (aptazyme) pool. As to the kind of experiment: maximum fold change of ribozyme cleavage across biosensor pool versus no-compound control; higher = stronger biosensor response (ligand inhibits cleavage). The conditions noted are these: 10 µM. The essentials: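 Values are the maximum fold change of cleavage over all biosensors in a CleaveSeq assay, defined as the cleaved:uncleaved read-fraction ratio against a no-compound condition after correction with reference sequences. The 1,730 array-resynthesized ribozyme biosensors were T7-transcribed for 15–30 min at 37°C with 9 mM rNTPs and a single compound at 10 µM final, then reverse-transcribed at 50°C. Read counts came from Illumina sequencing of PCR-barcoded cleaved and uncleaved products.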
For `CCN1CCN(CCCNC(=O)c2ccc3c(c2)NC(=O)/C(=C/C(=O)c2ccc(OC)cc2)N3)CC1`, the maximum fold change worked out at 8.68. In the case of `CCOC(=O)N1CCN(C(=O)C2=C(C)C(=O)OC23CCCCC3)CC1`, the maximum fold change was 4.06. `O=C(c1cc(-c2ccccc2)n[nH]1)N1CCc2ccccc2C1` came in with a maximum fold change of 4.06.

In turn, `C=CC[n+]1c(/C=C2\C=CC=CN2C)sc2ccccc21` returned a maximum fold change of 13.8. Consider `O=C(Cn1ncn2nc(-c3cccs3)cc2c1=O)N1CCN(c2ccccn2)CC1`, for which the maximum fold change came to 3.03. As for `Cc1ccc(CNC(=O)c2cc3c(=O)oc4ccccc4c3s2)o1`, the maximum fold change came to 3.09. Consider `Cc1cccc(-c2nc3n(n2)C(c2ccccc2Cl)C2=C(CC(C)(C)CC2=O)N3)c1` (stereo unspecified), for which the maximum fold change was found to be 1.83. `N=C1/C(=C\c2ccc(Br)cc2)C(=O)N=C2SC(N3CCOCC3)=NN12` returned a maximum fold change of 2.79.

`CCOC(=O)/C(=CC=CN1CCOCC1)/C(=O)C` came in with a maximum fold change of 1.94. The compound `c1ccc(-c2nc3cc(Oc4ccc5[nH]c(-c6ccccn6)nc5c4)ccc3[nH]2)nc1` showed a maximum fold change of 2.66. `CCOc1ccc(S(=O)(=O)N2CCN(Cc3ccccc3)CC2)c2cccnc12` yielded a maximum fold change of 5.08. The compound `COc1ccc(Br)cc1CNCc1sc(C(=O)O)cc1C` displayed a maximum fold change of 3.28.

In turn, `CCc1ccc2oc(C(=O)N(Cc3ccccc3F)C3CCS(=O)(=O)C3)c(C)c2c1` (stereo unspecified) showed a maximum fold change of 4.9. For the compound `Cc1ccccc1-c1nc(CS(=O)(=O)CC(=O)N2CCN(Cc3ccccc3)CC2)c(C)o1`, the maximum fold change is 3.66. In turn, `COCCNC(=O)C1c2ccccc2C(=O)N(CCOC)C1c1c[nH]c2ccccc12` (stereo unspecified) returned a maximum fold change of 2.7. In the case of `COc1ccc(-c2nn(C)c3sc(C(=O)N4CCC(C#N)CC4)cc23)cc1OC`, the maximum fold change came to 7.42. `Cc1ccc2[nH]c(=O)c3cc(C(=O)NCCCN(C)Cc4ccccc4)sc3c2c1` displayed a maximum fold change of 7.38. With `Cc1c(CNC(C)CCc2ccccc2)c(C(=O)O)c(C)n1Cc1cccc(Cl)c1` (stereo unspecified) the figure was 4.02; with `Cn1c(-c2ccc3c(c2)OCO3)cnc1NCc1cc(Br)ccc1F`, 3.3; with `CCOC(=O)c1ccc(-c2sc3nc(N4CCOCC4)c4c(c3c2N)CC(C)(C)OC4)o1`, 2.03. The compound `c1cc(-c2nc3cc(Oc4ccc5[nH]c(-c6ccncc6)nc5c4)ccc3[nH]2)ccn1` registered a maximum fold change of 14.3. For the compound `O=C(NC1CCN(Cc2ccccc2)CC1)c1cc2c(=O)oc3ccccc3c2s1`, the maximum fold change was found to be 7.21.

Turning to `COc1ccc(C=C2C(=O)c3ccccc3C2=O)c(C)c1`, the maximum fold change was 2.53. The result for `COCCNCc1c(C(=O)O)c(C)n(Cc2ccccc2F)c1C` reads 2.4; that for `Cc1c[n+]([O-])n(-c2ccc(C(=O)O)cc2)n1`, 2.15; that for `CC1=C(C(=O)NCCC2=CCCCC2)C2(CCC(C)CC2)OC1=O` (stereo unspecified), 2.79. In turn, `CC(C)CN(CC(C)C)c1nnc(NC(=O)NCc2ccco2)s1` came in with a maximum fold change of 2.36. `CCCCOc1ccc(CNC2=NS(=O)(=O)C(c3ccc(C(C)C)cc3)=C2C)cc1` came in with a maximum fold change of 3.52. The compound `COc1cccc(/C=C(\C#N)c2nc3ccccc3[nH]2)c1O` gave a maximum fold change of 11.2. As for `CCOC(=O)c1cnc2c(C)cc(Cl)cc2c1NCCCO`, the maximum fold change came to 9.37. With `OCCCN/C=C/1C(=O)CC(CC1=O)c1ccc(cc1)OC` (stereo unspecified) the figure was 1.74.
